# According to PubChem BioAssay (NCI):
# This is part of a sample that, as a whole, favours compounds with a hit. Of some 79,000 tested, about 15% had one in any assay. Unmarked numbers belong to inactive results. Active and inactive are the calls of the source. No stated cut-off is given here; in the data, active means growth inhibition above about 70%; inactive means the rest.
# Assays:
# [1] = NCI Yeast Anticancer Drug Screen. Data for the rad52 strain (AID 147);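 further: 0% = growth of vehicle-treated control cultures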; conditions: S. cerevisiae rad52 mutant growth inhibition, hits give high values
# Method in brief: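 Inhibition of yeast growth, referenced to vehicle controls, was the measured output for a strain with defective DNA damage repair.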
# [2] = NCI Yeast Anticancer Drug Screen. Data for the wt1 strain (AID 149);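 further: 0% = growth of vehicle-treated wt1 cultures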; conditions: S. cerevisiae wt1 strain (SPY 50644) growth inhibition, hits give high values
# Method in brief: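 Vehicle-normalised growth inhibition; strain wt1; compound exposure.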
# [3] = NCI Yeast Anticancer Drug Screen. Data for the rad50EPP+ strain (AID 151);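 further: 0% = growth of vehicle-treated control cultures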; conditions: S. cerevisiae rad50 mutant strain, hits give high values
# Method in brief: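 Genetically defined yeast (rad50EPP+, DNA damage repair alteration) is grown with compound, and inhibition of growth is expressed relative to vehicle-treated controls.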
# [4] = NCI Yeast Anticancer Drug Screen. Data for the mgt1 strain (AID 153); conditions: S. cerevisiae mgt1 mutant growth inhibition, hits give high values
# Method in brief: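 In the mgt1 strain, test compounds were added and growth inhibition was determined relative to vehicle-treated controls.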
# [5] = NCI Yeast Anticancer Drug Screen. Data for the rad50 strain (AID 155);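 further: 0% = growth of vehicle-only cultures of the same strain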; conditions: S. cerevisiae rad50 strain growth inhibition, hits give high values
# Method in brief: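 A DNA repair-deficient yeast mutant serves as the test organism; compound-induced growth inhibition is calculated against vehicle-treated cells.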
# [6] = NCI Yeast Anticancer Drug Screen. Data for the mec2-1 strain (AID 157); conditions: S. cerevisiae mec2-1 strain, hits give high values
# Method in brief: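 Each compound was tested on mec2-1 yeast, a strain altered in DNA damage repair or cell cycle control. Growth inhibition is reported relative to vehicle.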
# [7] = NCI Yeast Anticancer Drug Screen. Data for the rad14 strain (AID 159);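 further: 0% = growth of vehicle-treated control cultures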; conditions: S. cerevisiae rad14 strain growth inhibition, hits give high values
# Method in brief: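 Vehicle-treated cultures served as the baseline for growth inhibition of a DNA repair-mutant yeast strain exposed to each compound.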
# [8] = NCI Yeast Anticancer Drug Screen. Data for the sgs1 mgt1 strain (AID 161);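 further: 0% = growth of cultures given vehicle only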; conditions: S. cerevisiae sgs1 mgt1 strain, hits give high values
# Method in brief: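 Genetically altered yeast, compound exposure, growth inhibition relative to vehicle.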
# [9] = NCI Yeast Anticancer Drug Screen. Data for the CLN2oe strain (AID 163);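 further: 0% = growth of vehicle-only control cultures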; conditions: S. cerevisiae CLN2oe strain, hits give high values
# Method in brief: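 First, the altered yeast strain was treated with each compound; second, its growth was measured; finally, inhibition was derived by comparison with vehicle controls.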
# [10] = NCI Yeast Anticancer Drug Screen. Data for the cln2 rad14 strain (AID 165);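 further: 0% = growth equal to vehicle treated cultures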; conditions: S. cerevisiae cln2 rad14 strain, hits give high values
# Method in brief: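 Test compounds were added to cln2 rad14 yeast cultures; inhibition of growth was then determined by comparison with vehicle treatment.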
# [11] = NCI Yeast Anticancer Drug Screen. Data for the bub3 strain (AID 167); conditions: S. cerevisiae bub3 mutant strain, hits give high values
# Method in brief: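 Inhibition values come from growth of compound-treated mutant yeast normalised to vehicle-treated controls.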
# [12] = NCI Yeast Anticancer Drug Screen. Data for the wt2 strain (AID 169);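 further: 0% = growth of vehicle-treated yeast cultures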; conditions: S. cerevisiae wt2 strain growth inhibition, hits give high values
# Method in brief: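 The panel's yeast strains carry defined changes in DNA repair or cell cycle genes. Each strain is grown with compound, and growth loss is scored relative to vehicle.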
# [13] = NCI Yeast Anticancer Drug Screen. Data for the mlh1 strain (AID 171);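 further: 0% = growth of vehicle-treated control cultures of the same strain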; conditions: S. cerevisiae mlh1 strain growth inhibition, hits give high values
# Method in brief: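 Inhibition values reflect reduced yeast growth in the presence of compound, referenced to vehicle controls, using a strain chosen for its alteration in DNA repair or cell cycle control.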
# [14] = NCI Yeast Anticancer Drug Screen. Data for the sgs1 strain (AID 173);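 further: 0% = growth of vehicle-only control cultures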; conditions: S. cerevisiae sgs1 mutant, hits give high values
# Method in brief: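 Vehicle-treated cultures served as reference for growth inhibition of a yeast strain altered in DNA damage repair or cell cycle control after compound exposure.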
# [15] = NCI Yeast Anticancer Drug Screen. Data for the mlh1 rad18 strain (AID 175); conditions: S. cerevisiae mlh1 rad18 strain growth inhibition, hits give high values
# Method in brief: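 Inhibition values reflect reduced growth of mutant yeast versus vehicle-treated controls following compound exposure; the mutations affect DNA damage repair.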
# [16] = NCI Yeast Anticancer Drug Screen. Data for the rad18 strain (AID 177); conditions: S. cerevisiae rad18 mutant growth inhibition, hits give high values
# Method in brief: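 Steps: expose repair-mutant yeast to compound; measure growth; express as inhibition relative to vehicle control.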
# [17] = at 5.0 µM (retest, dose inferred, filed as 0.5)
# [18] = at 50.0 µM (retest, dose inferred, filed as 5.0)
structure (smiles),measurement,setting,value
COc1ccc(-c2cn(-c3ccc(I)cc3)c3ncnc(N)c23)cc1,growth inhibition,[1]; at 1.2 µM,-2%
same,growth inhibition,[1]; at 3.7 µM,-5%
same,growth inhibition,[1]; at 11.0 µM,-9%
same,growth inhibition,[1]; at 33.0 µM,-7%
same,growth inhibition,[1]; at 100.0 µM,-8%
same,growth inhibition,[2]; at 1.2 µM,-4%
same,growth inhibition,[2]; at 3.7 µM,-4%
same,growth inhibition,[2]; at 11.0 µM,-10%
same,growth inhibition,[2]; at 33.0 µM,-11%
same,growth inhibition,[2]; at 100.0 µM,-2%
same,growth inhibition,[3]; at 1.2 µM,-2%
same,growth inhibition,[3]; at 3.7 µM,1%
same,growth inhibition,[3]; at 11.0 µM,6%
same,growth inhibition,[3]; at 33.0 µM,8%
same,growth inhibition,[3]; at 100.0 µM,6%
same,growth inhibition,[4]; at 1.2 µM,-6%
same,growth inhibition,[4]; at 3.7 µM,-8%
same,growth inhibition,[4]; at 11.0 µM,-11%
same,growth inhibition,[4]; at 33.0 µM,2%
same,growth inhibition,[4]; at 100.0 µM,17%
same,growth inhibition,[5]; at 1.2 µM,-2%
same,growth inhibition,[5]; at 3.7 µM,-2%
same,growth inhibition,[5]; [17],4%
same,growth inhibition,[5]; at 11.0 µM,-2%
same,growth inhibition,[5]; at 33.0 µM,1%
same,growth inhibition,[5]; [18],69%
same,growth inhibition,[5]; at 50.0 µM,14.8%
same,growth inhibition,[5]; at 100.0 µM,-10%
same,growth inhibition,[6]; at 1.2 µM,-4%
same,growth inhibition,[6]; at 3.7 µM,-4%
same,growth inhibition,[6]; [17],-6%
same,growth inhibition,[6]; at 11.0 µM,-5%
same,growth inhibition,[6]; at 33.0 µM,0%
same,growth inhibition,[6]; [18],78% (active)
same,growth inhibition,[6]; at 50.0 µM,1.7%
same,growth inhibition,[6]; at 100.0 µM,1%
same,growth inhibition,[7]; at 1.2 µM,-5%
same,growth inhibition,[7]; at 3.7 µM,-8%
same,growth inhibition,[7]; at 11.0 µM,-12%
same,growth inhibition,[7]; at 33.0 µM,-8%
same,growth inhibition,[7]; at 100.0 µM,-1%
same,growth inhibition,[8]; [17],39%
same,growth inhibition,[8]; [18],82% (active)
same,growth inhibition,[8]; at 50.0 µM,-11.2%
same,growth inhibition,[9]; at 1.2 µM,-7%
same,growth inhibition,[9]; at 3.7 µM,-8%
same,growth inhibition,[9]; at 11.0 µM,-2%
same,growth inhibition,[9]; at 33.0 µM,9%
same,growth inhibition,[9]; at 100.0 µM,4%
same,growth inhibition,[10]; [17],4%
same,growth inhibition,[10]; [18],65%
same,growth inhibition,[10]; at 50.0 µM,-0.5%
same,growth inhibition,[11]; at 1.2 µM,-2%
same,growth inhibition,[11]; at 3.7 µM,-2%
same,growth inhibition,[11]; [17],12%
same,growth inhibition,[11]; at 11.0 µM,-3%
same,growth inhibition,[11]; at 33.0 µM,0%
same,growth inhibition,[11]; [18],72% (active)
same,growth inhibition,[11]; at 50.0 µM,13.2%
same,growth inhibition,[11]; at 100.0 µM,0%
same,growth inhibition,[12]; at 1.2 µM,-4%
same,growth inhibition,[12]; at 3.7 µM,-8%
same,growth inhibition,[12]; at 11.0 µM,-10%
same,growth inhibition,[12]; at 33.0 µM,-8%
same,growth inhibition,[12]; at 100.0 µM,-8%
same,growth inhibition,[13]; at 1.2 µM,-2%
same,growth inhibition,[13]; at 3.7 µM,-5%
same,growth inhibition,[13]; at 11.0 µM,-5%
same,growth inhibition,[13]; at 33.0 µM,10%
same,growth inhibition,[13]; at 100.0 µM,9%
same,growth inhibition,[14]; at 1.2 µM,-4%
same,growth inhibition,[14]; at 3.7 µM,-5%
same,growth inhibition,[14]; at 11.0 µM,-3%
same,growth inhibition,[14]; at 33.0 µM,26%
same,growth inhibition,[14]; at 100.0 µM,29%
same,growth inhibition,[15]; [17],4%
same,growth inhibition,[15]; [18],-17%
same,growth inhibition,[15]; at 50.0 µM,14.2%
same,growth inhibition,[16]; at 1.2 µM,-5%
same,growth inhibition,[16]; at 3.7 µM,-9%
same,growth inhibition,[16]; at 11.0 µM,-10%
same,growth inhibition,[16]; at 33.0 µM,-4%
same,growth inhibition,[16]; at 100.0 µM,0%
